Calls of active or inactive are those of the source. How the source made its calls: active means hit-call score of the fitted dose curve at least 0.9, where 1 is the maximum; inactive means score below 0.9.

This experiment is described as follows: ATG_M_19_CIS: Attagene CIS-FACTORIAL HepG2 Assay for M19 Transcription Factor (Internal Marker) (AID 2282939). The settings on record: HepG2 Attagene CIS-FACTORIAL M19 internal marker reporter; actives raise or lower the signal. On the procedure: ATG_CIS is a cell-based, multiplexed-readout assay that uses HepG2, a human liver cell line, with measurements taken at 24 hours after chemical dosing in a 24-well plate.ATG_M_19_CIS is one of 52 assay component(s) measured or calculated from the ATG_CIS assay. It is designed to make measurements of mRNA induction, a form of inducible reporter, as detected with fluorescence intensity signals by Reverse transcription polymerase chain reaction (RT-PCR) and Capillary electrophoresis technology.Data from the assay component ATG_M_19_CIS was analyzed into 1 assay endpoint. This assay endpoint, ATG_M_19_CIS, was analyzed with bidirectional fitting relative to DMSO as the negative control and baseline of activity. Using a type of inducible reporter, measures of mRNA for gain or loss-of-signal activity can be used to understand the background control at the transcription factor-level as they relate to the gene . Furthermore, this assay endpoint can be referred to as a secondary readout, because this assay has produced multiple assay endpoints where this one serves a background control function. To generalize the intended target to other relatable targets, this assay endpoint is annotated to the background measurement intended target family, where the subfamily is internal marker.
Human liver HepG2 cells are transiently transfected with multiple reporter transcription units (MRTUs) in 6-well plates using FuGene 6 reagent (Roche; 3 ml FuGene/1 mg DNA). The MRTU constructs are regulated by a cis-regulating element (promoter). […] A major difference between the CIS and TRANS system is that in CIS activities of endogenous TFs are measured, whereas the TRANS assay evaluates changes in activities of exogenous, chimeric NR-Gal4 proteins. […] At the end of 24 hour incubation, total RNA was isolated using TriZol reagent (Invitrogen). The isolated RNA is then reverse-transcribed using oligo(dT) primer and Mo-MLV reverse transcriptase (Invitrogen) with DNAse I (Ambion) treatment for 30 min. The one-tenth of the produced cDNA was amplified by PCR using Taq DNA polymerase (Invitrogen) and two reporter sequence-specific primers. The PCR products were fluorescently labeled by primer extension with 6-arboxyfluorescein (6-FAM) 5'-labeled reporter sequence-specific primer (2 min at 95 C, 20 s at 68 C and 10 min at 72 C) and these products were digested with 5U of HpaI (New England Biolabs) for 2h at 37 C. The fragments were purified using Qiaquick PCR columns (Qiagen), analyzed on an ABI 3130xL genetic analyzer (Applied Biosystems) with peak positions identified by using a set of X-rhodamine (ROX)-labeled MapMarker1000 molecular weight standards (BioVentures). The raw capillary electrophoresis data was processed using Attagraph software (Attagene).
As to `COc1ccc(O)cc1`, the result was inactive.

For the compound `CC(C)C1CCC(O)CC1` (stereo not given), the compound was classed as inactive.

Turning to `O=Nc1ccc(Nc2ccccc2)cc1`, the compound was classed as inactive.

For the compound `C=C(C)C(=O)OCc1ccccc1`, the result was inactive.

For the compound `O=c1cc(-c2ccccc2)oc2cc(O)cc(O)c12`, the compound was called inactive.

As to `COc1cc(C=O)ccc1OC(=O)C(C)C`, the compound was called inactive.

On to `CC1(C)[C@H](C(=O)OCc2cccc(Oc3ccccc3)c2)[C@@H]1C=C(Cl)Cl`, for which the result was inactive.

As for `CC(=O)C=CC1=C(C)CCCC1(C)C`, the call was inactive.

On to `Nc1cccc(S(=O)(=O)c2cccc(N)c2)c1`, for which the result was inactive.

With `COC(=O)c1ccc(C)cc1`, the result was inactive.

Turning to `N#Cc1ccccc1`, the compound was called inactive.

Regarding `CC(C)C(C)(C)C(C)(C)C(C)(C)S`, the result was inactive.

For `CN(CCOc1ccc(CC2SC(=O)NC2=O)cc1)c1ccccn1` (stereo not given), the call was inactive.

Consider `COc1nc(C)nc(N)n1`, for which the outcome was inactive.

For the compound `CCCC(C)C=O` (stereo not given), the result was inactive.

`OC[C@H]1O[C@H](O[C@]2(CCl)O[C@H](CCl)[C@@H](O)[C@@H]2O)[C@H](O)[C@@H](O)[C@H]1Cl`: the compound was classed as inactive.

Consider `CNCCCC12CCC(c3ccccc31)c1ccccc12`, for which the call was inactive.

On to `CCCCCOC(=O)CCC`, for which the result was inactive.

For the compound `CCCCc1ccc(N)cc1`, the compound was classed as inactive.

Consider `CC(C)=CCCC(C)CC=O` (stereo not given), for which the outcome was inactive.

For the compound `CCCCCCCCCCCCCOS(=O)(=O)O`, the outcome was inactive.

`O=C(COc1ccc(Cl)cc1)N1CCN(Cc2ccc3c(c2)OCO3)CC1`: the compound was classed as inactive.

Regarding `COC(C(=O)O)c1ccccc1` (stereo not given), the result was inactive.

`CC(C)(CO)[N+](=O)[O-]`: the result was inactive.

On to `CC(C)CCCCCCCOC(=O)c1ccc(C(=O)OCCCCCCCC(C)C)c(C(=O)OCCCCCCCC(C)C)c1`, for which the result was inactive.

For `O=c1oc(=O)c2cc3c(=O)oc(=O)c3cc12`, the compound was classed as inactive.

Regarding `COc1ccc(NC(=O)CC(C)=O)cc1`, the compound was called inactive.

For `OCCCCCO`, the call was inactive.

With `Nc1nc2ccc([N+](=O)[O-])cc2s1`, the call was inactive.

Take `O=C(Cl)c1cccc(C(=O)Cl)c1`: the call was inactive.

For the compound `CCOC(=O)c1ccccc1OC`, the compound was classed as inactive.

As to `Cc1c(N(C)C)c(=O)n(-c2ccccc2)n1C`, the result was inactive.

Regarding `O=C(O)CN(CCN(CC(=O)O)CC(=O)O)CCN(CC(=O)O)CC(=O)O`, the compound was classed as inactive.

On to `BrC1CCC(Br)C(Br)CCC(Br)C(Br)CCC1Br` (stereo not given), for which the result was inactive.

For the compound `CC[C@]12CCCN3CCc4c(n(c5ccccc45)[C@@](O)(C(=O)OC)C1)[C@@H]32`, the compound was classed as inactive.

For the compound `Cc1ccc(C=O)s1`, the result was inactive.

With `Cc1cccc(C)c1C`, the call was inactive.

`CCCCCCCCCCC(CO)CCCCCCCC` (stereo not given): the compound was classed as inactive.

For `OC1OC[C@@H](O)[C@H](O)[C@H]1O` (stereo not given in full), the call was inactive.

For the compound `Sc1nc(S)nc(S)n1`, the call was inactive.
